Measured values taken from PubChem BioAssay (NCI).
About 83,000 compounds went through this panel and 20% of them were active in at least one assay; those are over-represented in the sample as a whole.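 Treatment: one concentration, 48 hours, 96-well format. Scoring: percent growth, with anything below 10 considered active.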 Active and inactive are the calls of the source.

Each compound was assayed on UO-31 renal (assay: NCI-60 one-dose screen, 48 h (100 = growth as untreated, 0 = no growth, -100 = all killed)). Settings: 10 µM unless noted.
In the case of `CCOC(=O)C(C(C)=O)c1nc2sc3cc(Cl)ccc3n2c(=N)c1C#N` (configuration not stated), the growth is reported as 76.1% (inactive).
`COc1ccc(-c2nn(-c3cccc(Cl)c3)cc2C2CC(c3ccccc3)=NN2C(C)=O)cc1` (configuration not stated) was tested, and the growth was 58.9% (inactive).
With `CCS(=O)(=O)OCCCl` the growth was 68.3% (inactive).
In the case of `O=C1Nc2ccc(F)cc2/C1=C/c1nc(-c2ccc(F)cc2)n2ccccc12`, the growth is reported as 93.4% (inactive).
For `Cc1c(C(N)=O)sc2ncn(Cc3ccccc3)c(=O)c12`, the growth was 61.7% (inactive).
For `Nc1nc2ncc(CCNc3ccc(C(=O)NC(CCC(=O)O)C(=O)O)cc3)nc2c(=O)[nH]1` (configuration not stated), the growth was 70.7% (inactive).
With `COc1cccc2c1C(=O)c1c(O)c3c(c(O)c1C2=O)C[C@@](O)(/C(C)=N/NC(=O)c1cccc([N+](=O)[O-])c1)C[C@@H]3OC1CC(N)C(O)C(C)O1` (some centres not stated) the growth was -17% (active).
With `NC(=O)NN=C(C1CC1)C1CC1` the growth was 82.1% (inactive).
With `C[n+]1ccc(Nc2ccc(NC(=O)c3ccc(Nc4cc[n+](C)c5ccc(N)cc45)cc3)cc2)cc1` the growth was 75.7% (inactive).
In the case of `COc1cc(OC)c2cc(C(=O)O)c(=O)oc2c1`, the growth is reported as 80.7% (inactive).
For `CCOc1ccccc1C(=O)OCC(=O)Nc1cccc(S(=O)(=O)N(C)C)c1`, the growth was 79% (inactive).
`S=C(Nc1ccc(C2=NCCN2)cc1)Nc1ccc(C2=NCCN2)cc1` was tested, and the growth was 83.4% (inactive).
For `S=c1[nH]nc2sc3ccccc3n12`, the growth was 84.2% (inactive).
`Cn1c(N)c(N=O)c(=O)[nH]c1=O` was tested, and the growth was 82.5% (inactive).
In the case of `Cc1ccc(C(=O)Nc2ccc(Cl)cc2C(=O)NCc2ccccc2)cc1`, the growth is reported as 76.5% (inactive).
`O=[N+]([O-])c1ccc2c(c1)S(=O)c1cc([N+](=O)[O-])ccc1N2` was tested, and the growth was 77.7% (inactive).
For `Nc1ccc2c3c(cccc13)-c1ccccc1-2`, the growth was 32.3% (inactive).
`CC(c1cc(Cl)ccc1O)c1cc(Cl)ccc1O` was tested, and the growth was -7.88% (active).
With `Nc1ccc2c(c1)/C(=N/O)c1cc([N+](=O)[O-])ccc1-2` the growth was 21.7% (inactive).
In the case of `Nc1cc(Cl)c(S(N)(=O)=O)cc1S(N)(=O)=O`, the growth is reported as 102% (inactive).
`O=C(CSc1nc2c(n1Nc1ccccc1)-c1ccccc1SC2)Nc1nc(-c2ccc(Cl)cc2)cs1` was tested, and the growth was 79.7% (inactive).
In the case of `Cc1cc(O)c2c(c1)C[C@H]1[C@@H]3CC[C@H]4CC(=O)CC[C@]4(C)[C@H]3CC(=O)[C@]21C`, the growth is reported as 113% (inactive).
